Measured values reported in the supplement of paper PMC11732987, “Enantioselective OTUD7B fragment discovery through chemoproteomics screening and high-throughput optimisation” (Communications Chemistry, 2025).
A number with no mark means an inactive call.

These targets were tested with ClCC(=O)N1CCC(CC#N)C1 (assay: log2 ratio of Biotin-Ahx-Ub-VS probe labelling (compound/DMSO); higher = less target engagement, active = hit call of the paper (q ≤ 0.05, log2 ratio ≤ -1)). Conditions: compound concentration: 50uM; treatment time: 3 h.
Method: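 Round 2 competitive ABPP in HEK293T lysate. Purified HTC-D2B compounds were tested at 50 and 200 µM for 3 h, followed by Biotin-Ahx-Ub-VS enrichment and diaPASEF LC-MS/MS. Values are the average log2 ratio (compound/DMSO) from an unpaired t-test (n=3 treated, n=26 DMSO).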

UniProt Q93009, sequence (Q93009 whole entry, looked up): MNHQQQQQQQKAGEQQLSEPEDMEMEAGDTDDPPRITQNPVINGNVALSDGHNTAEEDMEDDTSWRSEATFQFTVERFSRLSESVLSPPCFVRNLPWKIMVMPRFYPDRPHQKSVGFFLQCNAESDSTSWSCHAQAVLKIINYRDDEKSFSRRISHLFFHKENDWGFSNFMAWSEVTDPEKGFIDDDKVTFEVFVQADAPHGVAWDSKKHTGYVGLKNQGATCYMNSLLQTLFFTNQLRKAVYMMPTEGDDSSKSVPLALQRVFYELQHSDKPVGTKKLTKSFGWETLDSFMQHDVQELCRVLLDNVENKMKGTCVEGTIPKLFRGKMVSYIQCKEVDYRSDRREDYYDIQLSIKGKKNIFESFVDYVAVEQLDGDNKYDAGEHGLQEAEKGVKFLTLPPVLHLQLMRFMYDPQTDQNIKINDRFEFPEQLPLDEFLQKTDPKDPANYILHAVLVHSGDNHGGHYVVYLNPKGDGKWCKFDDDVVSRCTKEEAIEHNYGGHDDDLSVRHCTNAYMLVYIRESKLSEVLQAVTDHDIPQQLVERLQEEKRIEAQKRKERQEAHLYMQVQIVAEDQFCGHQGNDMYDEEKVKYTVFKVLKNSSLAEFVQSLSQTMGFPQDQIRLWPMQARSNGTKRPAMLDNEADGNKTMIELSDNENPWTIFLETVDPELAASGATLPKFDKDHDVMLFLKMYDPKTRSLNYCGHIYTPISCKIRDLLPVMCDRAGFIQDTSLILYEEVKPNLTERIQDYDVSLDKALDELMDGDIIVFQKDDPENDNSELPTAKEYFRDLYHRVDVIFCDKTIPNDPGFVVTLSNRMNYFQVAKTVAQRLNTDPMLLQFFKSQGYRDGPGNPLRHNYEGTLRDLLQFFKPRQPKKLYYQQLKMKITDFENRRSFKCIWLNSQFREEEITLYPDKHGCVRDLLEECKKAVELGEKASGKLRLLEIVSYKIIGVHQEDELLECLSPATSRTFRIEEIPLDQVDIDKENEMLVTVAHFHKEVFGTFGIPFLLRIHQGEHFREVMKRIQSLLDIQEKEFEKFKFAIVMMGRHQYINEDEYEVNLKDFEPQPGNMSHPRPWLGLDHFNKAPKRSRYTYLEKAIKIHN
UniProt Q86UV5, sequence (Q86UV5 whole entry): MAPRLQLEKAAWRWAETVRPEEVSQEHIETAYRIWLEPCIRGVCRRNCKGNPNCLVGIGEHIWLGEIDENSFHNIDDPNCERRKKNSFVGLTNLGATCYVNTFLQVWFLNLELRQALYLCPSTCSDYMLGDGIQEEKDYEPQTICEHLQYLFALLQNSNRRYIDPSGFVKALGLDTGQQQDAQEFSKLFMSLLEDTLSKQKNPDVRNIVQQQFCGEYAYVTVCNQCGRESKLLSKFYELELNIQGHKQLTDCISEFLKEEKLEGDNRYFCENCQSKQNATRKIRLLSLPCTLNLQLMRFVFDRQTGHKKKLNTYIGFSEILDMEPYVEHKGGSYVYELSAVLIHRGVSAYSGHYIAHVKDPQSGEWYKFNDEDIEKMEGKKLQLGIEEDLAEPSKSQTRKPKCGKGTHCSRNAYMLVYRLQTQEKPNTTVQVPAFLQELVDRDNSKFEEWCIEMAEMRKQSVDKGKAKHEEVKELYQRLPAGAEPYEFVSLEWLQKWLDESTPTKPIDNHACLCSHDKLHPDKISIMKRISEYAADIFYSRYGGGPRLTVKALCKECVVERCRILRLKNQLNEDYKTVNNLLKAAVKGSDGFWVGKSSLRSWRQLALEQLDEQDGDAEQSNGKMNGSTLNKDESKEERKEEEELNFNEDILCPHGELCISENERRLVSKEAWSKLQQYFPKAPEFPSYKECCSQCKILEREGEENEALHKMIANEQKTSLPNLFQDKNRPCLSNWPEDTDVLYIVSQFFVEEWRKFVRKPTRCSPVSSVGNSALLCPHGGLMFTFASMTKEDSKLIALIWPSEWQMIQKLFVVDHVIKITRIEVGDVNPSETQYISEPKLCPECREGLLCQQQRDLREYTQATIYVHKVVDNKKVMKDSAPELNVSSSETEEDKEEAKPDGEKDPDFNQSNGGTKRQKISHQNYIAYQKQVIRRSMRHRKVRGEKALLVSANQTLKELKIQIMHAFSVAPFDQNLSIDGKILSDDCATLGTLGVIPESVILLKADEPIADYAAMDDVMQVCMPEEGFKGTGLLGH
UniProt O94966, sequence (O94966 whole entry): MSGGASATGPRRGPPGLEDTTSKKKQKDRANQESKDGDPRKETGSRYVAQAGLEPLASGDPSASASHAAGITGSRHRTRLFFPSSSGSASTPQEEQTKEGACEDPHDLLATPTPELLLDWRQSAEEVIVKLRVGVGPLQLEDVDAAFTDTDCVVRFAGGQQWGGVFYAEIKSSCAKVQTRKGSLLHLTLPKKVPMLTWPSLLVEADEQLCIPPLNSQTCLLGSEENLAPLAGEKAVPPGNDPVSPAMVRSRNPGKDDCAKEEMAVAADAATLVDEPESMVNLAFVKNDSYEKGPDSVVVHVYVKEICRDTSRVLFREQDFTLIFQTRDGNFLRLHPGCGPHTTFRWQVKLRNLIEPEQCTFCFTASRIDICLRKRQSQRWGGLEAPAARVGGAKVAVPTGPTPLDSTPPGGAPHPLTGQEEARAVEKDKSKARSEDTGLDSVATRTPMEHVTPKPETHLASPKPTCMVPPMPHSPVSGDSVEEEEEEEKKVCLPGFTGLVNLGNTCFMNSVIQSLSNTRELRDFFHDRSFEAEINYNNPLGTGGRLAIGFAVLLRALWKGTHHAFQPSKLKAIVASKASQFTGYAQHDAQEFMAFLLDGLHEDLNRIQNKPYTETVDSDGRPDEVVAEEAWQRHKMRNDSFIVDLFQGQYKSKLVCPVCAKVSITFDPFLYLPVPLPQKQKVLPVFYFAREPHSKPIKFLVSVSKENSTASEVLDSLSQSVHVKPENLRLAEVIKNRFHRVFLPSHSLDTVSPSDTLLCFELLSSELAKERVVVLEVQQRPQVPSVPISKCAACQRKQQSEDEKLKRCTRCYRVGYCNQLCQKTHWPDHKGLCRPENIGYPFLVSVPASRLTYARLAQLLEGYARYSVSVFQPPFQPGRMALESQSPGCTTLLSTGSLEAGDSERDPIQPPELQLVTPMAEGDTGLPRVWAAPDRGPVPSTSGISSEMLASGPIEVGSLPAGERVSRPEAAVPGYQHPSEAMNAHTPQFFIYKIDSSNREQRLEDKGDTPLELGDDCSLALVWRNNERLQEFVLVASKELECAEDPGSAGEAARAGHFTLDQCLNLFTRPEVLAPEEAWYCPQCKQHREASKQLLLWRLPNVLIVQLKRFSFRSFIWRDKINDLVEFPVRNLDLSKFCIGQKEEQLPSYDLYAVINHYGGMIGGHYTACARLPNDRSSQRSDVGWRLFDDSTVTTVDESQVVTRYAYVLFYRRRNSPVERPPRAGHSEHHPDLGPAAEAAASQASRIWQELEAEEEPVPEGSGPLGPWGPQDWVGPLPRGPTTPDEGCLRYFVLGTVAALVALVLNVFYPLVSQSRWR
UniProt Q70EL1, sequence (Q70EL1 whole entry): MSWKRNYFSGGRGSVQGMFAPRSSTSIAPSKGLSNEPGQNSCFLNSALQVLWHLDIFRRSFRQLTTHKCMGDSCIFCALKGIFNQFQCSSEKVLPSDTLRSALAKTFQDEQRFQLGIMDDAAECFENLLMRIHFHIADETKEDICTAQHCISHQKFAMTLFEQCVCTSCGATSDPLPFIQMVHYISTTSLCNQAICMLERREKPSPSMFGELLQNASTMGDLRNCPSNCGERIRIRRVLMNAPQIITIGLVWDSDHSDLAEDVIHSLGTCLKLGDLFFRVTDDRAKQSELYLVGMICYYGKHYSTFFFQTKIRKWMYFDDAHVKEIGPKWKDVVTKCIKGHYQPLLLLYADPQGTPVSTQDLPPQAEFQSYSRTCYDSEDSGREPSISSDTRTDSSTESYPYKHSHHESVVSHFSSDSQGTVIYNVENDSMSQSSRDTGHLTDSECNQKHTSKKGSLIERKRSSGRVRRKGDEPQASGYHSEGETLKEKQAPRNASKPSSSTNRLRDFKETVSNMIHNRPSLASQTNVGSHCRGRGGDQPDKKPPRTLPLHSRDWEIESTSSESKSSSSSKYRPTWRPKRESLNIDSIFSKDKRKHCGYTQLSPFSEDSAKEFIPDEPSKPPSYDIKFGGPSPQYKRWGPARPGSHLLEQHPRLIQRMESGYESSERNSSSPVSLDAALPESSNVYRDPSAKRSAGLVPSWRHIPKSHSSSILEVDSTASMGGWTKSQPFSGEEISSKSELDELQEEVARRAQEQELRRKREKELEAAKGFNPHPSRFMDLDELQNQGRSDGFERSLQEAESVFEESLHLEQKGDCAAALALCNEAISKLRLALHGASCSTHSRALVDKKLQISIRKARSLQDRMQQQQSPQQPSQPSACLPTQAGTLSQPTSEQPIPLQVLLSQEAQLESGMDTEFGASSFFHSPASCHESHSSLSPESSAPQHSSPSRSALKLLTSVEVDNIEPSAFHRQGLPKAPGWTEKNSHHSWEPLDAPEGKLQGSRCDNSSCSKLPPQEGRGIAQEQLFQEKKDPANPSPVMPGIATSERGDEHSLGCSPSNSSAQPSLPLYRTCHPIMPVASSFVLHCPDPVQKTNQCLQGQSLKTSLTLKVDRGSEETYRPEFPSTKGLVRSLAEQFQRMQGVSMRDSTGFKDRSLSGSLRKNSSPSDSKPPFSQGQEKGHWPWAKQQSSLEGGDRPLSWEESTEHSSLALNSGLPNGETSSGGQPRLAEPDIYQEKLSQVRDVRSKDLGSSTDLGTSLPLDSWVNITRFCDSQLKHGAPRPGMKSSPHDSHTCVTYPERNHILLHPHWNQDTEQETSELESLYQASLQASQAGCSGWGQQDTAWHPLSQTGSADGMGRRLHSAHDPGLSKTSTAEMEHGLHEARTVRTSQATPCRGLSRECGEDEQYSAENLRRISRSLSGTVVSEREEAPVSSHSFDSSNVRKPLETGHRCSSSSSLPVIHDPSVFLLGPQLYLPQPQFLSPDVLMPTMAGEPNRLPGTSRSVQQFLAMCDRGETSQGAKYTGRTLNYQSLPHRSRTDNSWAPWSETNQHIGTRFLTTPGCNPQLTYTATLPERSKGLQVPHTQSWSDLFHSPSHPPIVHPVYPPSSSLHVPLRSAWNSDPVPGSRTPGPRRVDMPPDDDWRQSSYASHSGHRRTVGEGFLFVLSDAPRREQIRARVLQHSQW

Target	log2 ratio of Biotin-Ahx-Ub-VS probe labelling
USP24 (UniProt Q9UPU5)	-0.155
ALG13 (UniProt Q9NP73)	0.259
COPS5 (UniProt Q92905)	-0.111
USP34 (UniProt Q70CQ2)	0.721
USP48 (UniProt Q86UV5)	-0.0601
USP39 (UniProt Q53GS9)	-0.0848
USP7 (UniProt Q93009)	-0.141
PRPF8 (UniProt Q6P2Q9)	0.045
MINDY4 (UniProt Q4G0A6)	0.173
UniProt P51784	-0.0555
USP19 (UniProt O94966)	-0.285
UniProt Q70EL2	-0.0717
USP42 (UniProt Q9H9J4)	-0.0062
USP8 (UniProt P40818)	-0.261
UCHL1 (UniProt P09936)	-0.297
UniProt Q9P2H5	-0.115
USP54 (UniProt Q70EL1)	-0.068
BAP1 (UniProt Q92560)	-0.376
FAM105A (UniProt Q9NUU6)	-0.103
OTUD6B (UniProt Q8N6M0)	-0.197

Same assay, conditions: compound concentration: 200uM; treatment time: 3 h

Target	log2 ratio of Biotin-Ahx-Ub-VS probe labelling
USP24 (UniProt Q9UPU5)	-0.576
ALG13 (UniProt Q9NP73)	0.307
COPS5 (UniProt Q92905)	-0.11
USP34 (UniProt Q70CQ2)	-0.382
USP48 (UniProt Q86UV5)	-0.185
USP39 (UniProt Q53GS9)	0.0939
USP7 (UniProt Q93009)	-0.201
PRPF8 (UniProt Q6P2Q9)	-0.00376
MINDY4 (UniProt Q4G0A6)	-0.0819
UniProt P51784	-0.0925
USP19 (UniProt O94966)	-0.557
UniProt Q70EL2	-0.437
USP42 (UniProt Q9H9J4)	0.221
USP8 (UniProt P40818)	-0.168
UCHL1 (UniProt P09936)	-0.13
UniProt Q9P2H5	0.00502
USP54 (UniProt Q70EL1)	-0.954
BAP1 (UniProt Q92560)	-0.502
FAM105A (UniProt Q9NUU6)	0.0672
OTUD6B (UniProt Q8N6M0)	-0.265
